# Reference: ChEMBL document CHEMBL4513216, “Probing the Open Global Health Chemical Diversity Library for Multistage-Active Starting Points for Next-Generation Antimalarials” (ACS Infect Dis, 2020)
# The campaign covered roughly 69,000 compounds. About 8,600 (12%) showed an effect of 50% or more. The entries come from a sample that favours strong results as a whole.
# Tested on: Plasmodium berghei
# Assay: Screen against P. berghei liver stage (PbLuc), transformed with Luciferase, at 10uM
# Format: functional, HepG2
# Details: tested at 10 uM
row,SMILES,INHIBITION [%]
1,CCNC(=O)[C@@H]1C[C@H](N)CN1Cc1ccc(-c2ccccc2C#N)o1,47.1
2,CN(Cc1ccc(F)c(F)c1)C(=O)CCc1nc(-c2nnc[nH]2)no1,55.4
3,CN(C)C(=O)CNC(=O)CCn1ncc2c(Cl)cccc21,-15.8
4,O=C(C1CCC2(CCN(CC3CCOCC3)CC2)O1)N1CCCCO1 (stereo unspecified),38.3
5,Cc1nc2sccn2c1C(=O)N1CCc2[nH]cnc2C1,58.3
6,Nc1ccc(CC2CCCN(Cc3c[nH]cn3)C2)nn1 (stereo unspecified),-4.87
7,COCCOCC(=O)NC1CCN(c2ccccn2)CC1,51.3
8,CS(=O)(=O)c1cnc(C2CCCC2)nc1C1CCCNC1 (stereo unspecified),16.5
9,CNC(=O)CN(C(=O)c1ccccc1)[C@H]1C[C@H]2CCOC[C@H]2C1,8.61
10,CCOCC1CC2(CCN(C(=O)c3ccccn3)CC2)CO1 (stereo unspecified),32.4
11,O=C(NCc1ccccn1)C1CN(c2nc3ccccc3s2)CCN1 (stereo unspecified),58.2
12,CC(=O)Nc1cc(CCC2CCN(C(=O)c3ccccn3)CC2)ccn1,10.35
13,O=C(NCc1cccnc1)[C@@H]1CC[C@@H]2[C@@H](CCN2c2ncc(F)cn2)O1,73
14,CN(Cc1ncnn1C)C(=O)Nc1ccc(OC(F)F)cc1,21.2
15,CCc1nccn1-c1cncc(C2CCN(C(=O)COC)CC2)n1,-22.6
16,Cc1nccn1CCNC(=O)C1(C)CC(c2ccccc2)=NO1 (stereo unspecified),-1.16
17,CC(C)c1nn(C)c(N(C)C)c1CNCc1ccc2c(c1)OCCO2,19.6
18,Cc1cc(CN2C[C@@H]3COC[C@]3(CNC(=O)N3CCCC3)C2)no1,70.7
19,O=c1cc(N2CCOCC2)cnn1CCc1ccc(F)cc1,-0.529
20,CCc1nc(C2CCCN2Cc2nc(C(C)(C)C)no2)no1 (stereo unspecified),71.2
21,CC(=O)N1CCN(Cc2ccc(F)cc2)CC2(CC(=O)N(C)C2)C1 (stereo unspecified),-6.05
22,CN1CCOC(CNCc2csc(C3CCCC3)n2)C1 (stereo unspecified),45.1

row,SMILES,INHIBITION [%]
1,O=C(Nc1ccc(I)cc1C(=O)NCCN1CCOCC1)c1ccco1,52.2
2,O=C(Cc1ccsc1)N1CCn2cc(CN3CCCC3)nc2C1,-63.2
3,CCOc1ccccc1C(=O)NCc1nncn1C1CC1,11.4
4,Cc1noc(C)c1CN1CC[C@H]2OCC[C@@H](C(=O)NCC3CC3)[C@@H]2C1,-3.83
5,CCN(CC)S(=O)(=O)N1C[C@@H](c2ccccc2)[C@H]2[C@H]1CCCCCN2C,51.7
6,N#Cc1ccc(CN2CCCC2Cn2cccn2)c(F)c1 (stereo unspecified),25.6
7,CCOCc1ccccc1NC(=O)NC1CCN(c2ccccc2)C1 (stereo unspecified),36.2
8,COCCN1C[C@@H]2[C@@H](OC)CCN(Cc3ccc(C)o3)[C@@H]2C1,15.4
9,Cc1nc(CN2CCC23CCN(Cc2ccoc2)CC3)cs1,26.7
10,CN(C)Cc1cn2c(n1)CN(CC1CCCC1)CC2,29
11,Cc1cnn(CC2CCCN2CC(=O)N(C)Cc2ccc(C)o2)c1 (stereo unspecified),-10.3
12,O=C(NCCc1nccs1)c1cn(CCN2CCNCC2)nn1,-45
13,CC1CCCCN1CCNC(=O)c1ccn(-c2cccc(F)c2)n1 (stereo unspecified),16.8
14,CCNC(=O)c1nnc2ccc(N3CCOCC3)cc2n1,30
15,CN(C(=O)NC1CC1)C1CCN(c2ccc(Cl)cc2)CC1,13.9
16,O=C1CN(C(=O)c2cccc(OCc3cscn3)c2)CCN1,61.5
17,Cc1cccc(C(=O)N2CCCN(Cc3cnn(C)c3)CC2)n1,31.8
18,CSCC[C@H](NC(C)=O)c1nc(CC(C)C)n[nH]1,-24.7
19,COc1ccc(C2SCC(=O)Nc3ccsc32)cc1OC (stereo unspecified),3.68
20,CC(O)C(=O)N1CCC(c2[nH]ncc2-c2ccccc2)CC1 (stereo unspecified),1.66
21,Cc1ccnc(OC[C@]23COC[C@H]2CN(C(=O)c2ncccn2)C3)n1,18.4
22,Cc1ccc(CN(C)C(=O)CN2CCCC2c2cnn(C)c2)cc1 (stereo unspecified),-1.79

row,SMILES,INHIBITION [%]
1,COc1ccc2[nH]cc(C(=O)N3C[C@@H](O)[C@H](NS(C)(=O)=O)C3)c2c1,14.6
2,Cc1cc(CN2CCN(C(=O)NCc3csc(C)n3)CC2)no1,26.4
3,Cc1c(NCCO)cccc1OC1CCCC1,-64.6
4,CCc1ncc2c(n1)CN(C(C)C(=O)Nc1ccc(Cl)cn1)CC2 (stereo unspecified),48.2
5,Cc1nc(CN(C)C(=O)C2CCC(=O)N(CCN(C)C)C2)cs1 (stereo unspecified),20.8
6,COc1ccc(S(=O)(=O)Nc2cccnc2-n2cncn2)cc1C,1.56
7,O=S(=O)(CC1CCOCC1)NCc1ccnc(O)c1,2.82
8,Cc1cc(C)c(CNC(=O)NC2CCOCC2)c(=O)[nH]1,27.7
9,CN1CCC(N2CC[C@@H]3[C@@H](CCC(=O)N3CCC3=CCCCC3)C2)CC1,33.9
10,COCCc1noc(CN2CCCC2Cn2cccn2)n1 (stereo unspecified),38.8
11,CCC(=O)N1CCc2nc(N3CCOCC3)nc(N(C)C)c2CC1,45.2
12,COCc1nc(C(=O)N2CCCC2c2ccc(OC)cc2)cs1 (stereo unspecified),46.2
13,Cc1cccc(CN2CC3(CCN(C(=O)N(C)C)CC3)OCC2=O)n1,30.3
14,Cc1noc(C)c1CN1CC[C@H]2OCC[C@@H](C(=O)NCC3CC3)[C@H]2C1,54.7
15,CCCc1cc(C(=O)N2C[C@H]3CCC[C@@]3(CO)C2)[nH]n1,21.9
16,Cc1cnc(N2CCC(c3ccncc3)CC2)nc1-c1ccnn1C,68
17,Cc1nn(C)c(Cl)c1C1CCCN1Cc1nnc(C2CC2)n1C (stereo unspecified),7.93
18,CCN(CC)C(=O)[C@@H]1C[C@@H](NC(=O)c2ccn(C(C)(C)C)c2)CN1C,51.3
19,CC1c2ncc(COCC3CCOCC3)n2CCN1Cc1cccnc1 (stereo unspecified),12.1
20,CC(C)[C@@H]1CN(C(=O)C2(c3ccccc3)CC2)C[C@H]1C(=O)O,50.1
21,COc1ccc(C(=O)N2C[C@@H](c3ccccc3)[C@@H]3NCCCC[C@@H]32)cc1,15.9
22,CCN1CC(CN(C)Cc2nc(-c3ccoc3)oc2C)CC1=O (stereo unspecified),39.6

row,SMILES,INHIBITION [%]
1,CSc1ccc(-c2noc(CN(Cc3ccccc3)C(C)C)n2)cc1,46.1
2,CNC(=O)COc1ccccc1CNC1CCc2ncnn2C1 (stereo unspecified),63.6
3,CC(C)Oc1ccccc1CNC(=O)N(C)C(C)CS(C)(=O)=O (stereo unspecified),33.2
4,NCC(=O)N1CCCC(c2cncc(Nc3ncccn3)n2)C1 (stereo unspecified),51.7
5,Fc1ccc(CN2CCCC2c2cncc(-n3ccnc3)n2)cc1 (stereo unspecified),22.7
6,Cc1noc(C)c1CN(C)C(=O)COc1cccc(C#N)c1,8.08
7,CC(C)c1nnc2n1CCN(C(=O)c1cn(-c3ccccc3)nn1)C2,21.1
8,CCN1CCOCC12CCN(C(=O)Cc1ccccc1)CC2,28.7
9,CC(C)c1noc(C(C)Nc2nccc(CCC(F)(F)F)n2)n1 (stereo unspecified),29.6
10,OC(COCc1ccccc1Cl)CN1CCC(c2ccn[nH]2)CC1 (stereo unspecified),48.2
11,O=C(C1CCCN(CCc2ccc3c(c2)CCO3)C1)N1CCCC1 (stereo unspecified),6.11
12,Cc1cc(C(N)=O)c2c(Br)cccc2n1,53.2
13,Cc1cc(F)cc(S(=O)(=O)NCCCN2CCC(O)CC2)c1,25.1
14,CCS(=O)(=O)N1CCCC2(COCCN(c3ccccn3)C2)C1 (stereo unspecified),56.1
15,O=C([C@@H]1COC[C@H]2CN(CC3CC3)C[C@H]21)N1CCC(F)CC1,12.7
16,CCN(CC)c1ncc(CNCC2CCCn3ccnc32)s1 (stereo unspecified),30.8
17,CCC1c2ccsc2CCN1C(=O)NCc1ccnc(N(C)C)c1 (stereo unspecified),-0.44
18,CN(C)CC(=O)N1CCc2ncnc(-c3ccsc3)c2CC1,70.4
19,O=C(c1cccnc1)N1CCc2c(nc(N3CCCC3)[nH]c2=O)C1,46
20,O=C(c1ccncc1)N1C[C@@H]2CCN(c3cccnc3)C[C@@H]2C1,47.4
21,CN(C)C(=O)C1OC2(CCN(c3ncc(F)cn3)CC2)c2ccccc21 (stereo unspecified),49.3
22,CN1CSC[C@H]1C(=O)N1CCC(CCc2ccccc2)CC1,-29

row,SMILES,INHIBITION [%]
1,Cn1cc(-c2cnc(N3CCOCC3)nc2)cc1C(=O)NCCO,35.8
2,Cc1occc(=O)c1OCC(=O)N1CCN(c2cccc(Cl)c2)CC1,-5.77
3,CSCC(=O)NC(Cc1ccc(C)cc1)c1ccccn1 (stereo unspecified),21.3
4,O=C(c1cnccn1)N1CCCC(Cc2cncc3ccccc23)C1 (stereo unspecified),-39.4
5,Cc1cc(C(=O)N2CCC(n3nc(C)cc3C)C2)c2ccc(F)cc2n1 (stereo unspecified),37.3
6,Cn1ncc2c(NCC3CCCN3c3cccnn3)ncnc21 (stereo unspecified),21.5
7,CCc1noc(C(C)N2CCCN(Cc3noc(C4CC4)n3)CC2)n1 (stereo unspecified),15.7
8,c1ccc(COC[C@@H]2CCC[C@]23CN(Cc2nccs2)CCO3)nc1,74.2
9,Cc1cn2c(n1)CCC(NS(=O)(=O)c1ccc(C)s1)C2 (stereo unspecified),34.4
10,CC1CCC(O)(CSc2nnnn2C)CC1 (stereo unspecified),4.52
11,COc1ccc(CN2CCOC3(CCCN(C(C)=O)C3)C2)cc1 (stereo unspecified),7.31
12,CCCC(=O)N(C)Cc1nc(N2CCCC2)ncc1-c1ccncc1,14.855
13,O=C(c1ccccc1)N1CCO[C@@H]2CN(c3cnccn3)C[C@@H]2C1,37.9
14,CC(=O)NC1CCCN(Cc2ccc(OCc3ccccn3)cc2)C1 (stereo unspecified),41.8
15,N#Cc1cccc(CS(=O)(=O)NCC(O)Cc2ccccc2)c1 (stereo unspecified),30.8
16,O=C(c1cccs1)N1CCC[C@]2(C[C@@H](OCc3ccncc3)CO2)C1,-41
17,CC(C)N(C)Cc1n[nH]c2c1CCN(C(=O)c1cc[nH]n1)C2,8.03
18,CC(C)[C@@H]1CN(c2ccc(C(F)(F)F)cn2)C[C@H]1NS(C)(=O)=O,26.4
